Laboratory results: PubChem BioAssay (NCI)
About 83,000 compounds went through this panel and 20% of them were active in at least one assay; those are over-represented in the sample as a whole.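 48-hour exposure, single concentration, 96-well plates; percent growth endpoint where 0 means no net growth. Active: below 10.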 A number with no mark means an inactive call. Calls of active or inactive are those of the source.

Legend:
Test in all cases: NCI-60 one-dose screen, 48 h (100 = growth as untreated, 0 = no growth, -100 = all killed)
Details in all cases: 10 µM unless noted
NCI-H226 lung = system: NCI-H226 lung
NCI-H322M lung = system: NCI-H322M lung
HOP-62 NSCLC = system: HOP-62 NSCLC
NCI-H460 lung = system: NCI-H460 lung
HOP-92 NSCLC = system: HOP-92 NSCLC
NCI-H522 lung = system: NCI-H522 lung
A549/ATCC NSCLC = system: A549/ATCC NSCLC
786-0 renal = system: 786-0 renal
COLO 205 colon = system: COLO 205 colon

| Compound | growth (NCI-H226 lung) | growth (NCI-H322M lung) | growth (HOP-62 NSCLC) | growth (NCI-H460 lung) | growth (HOP-92 NSCLC) | growth (NCI-H522 lung) | growth (A549/ATCC NSCLC) | growth (786-0 renal) | growth (COLO 205 colon) |
| --- | --- | --- | --- | --- | --- | --- | --- | --- | --- |
| N#Cc1c(-c2ccccn2)[nH]c(=S)[nH]c1=O | 103% | 97% | 99.9% | 108% | 93.6% | 88.9% | 98% | 92.2% | 110% |
| COc1ccc(N=Nc2ccc(O)c(=O)cc2)cc1 | 4.29% (active) | 25.2% | 19.1% | 2.64% (active) | 19.4% | 0.606% (active) | 5.6% (active) | 19.5% | 26.3% |
| CCOC(CN=Cc1cc(C)c2[nH]c3ccccc3c2c1C)OCC | 6.9% (active) | 113% | 102% | 83.1% | 115% | 113% | 102% | 93.2% | 107% |
| COc1ccc(-c2nc(SCCC(C)C)nc(N/N=C\c3cccc([N+](=O)[O-])c3)c2C#N)cc1 | 44.5% | 45.6% | 17.7% | 13.3% | 50.9% | 29.8% | 11.7% | 15.3% | 42% |
| COC(=O)[C@]12CC[C@@H](C)[C@H](C)[C@@H]1C1=CC[C@@H]3[C@@]4(C)C(C=O)=C[C@@](C)(COC(C)=O)[C@@H]4C(=O)C[C@@]3(C)[C@]1(C)CC2 | 38.7% | 77.2% | 50.1% | 18.8% | 47.7% | 12.9% | 14.2% | 37.3% | -9.64% (active) |
| COc1ccc(-c2nc(SCCC(C)C)nc(N/N=C\c3ccccc3O)c2C#N)cc1 | 84.4% | 82.7% | 92.5% | 59.1% | 88.4% | 84.6% | 78.2% | 88.9% | 96.4% |
| CCc1c2c(nc3ccc(OC(=O)OCc4ccc(B5OC(C)(C)C(C)(C)O5)cc4)cc13)-c1cc3c(c(=O)n1C2)COC(=O)[C@]3(O)CC | -59.9% (active) | 1.92% (active) | -10.7% (active) | -6.28% (active) | 9.38% (active) | -28.3% (active) | 3.37% (active) | 11.7% | 7.72% (active) |
| O=C(/C=C/c1cccc(O)c1)c1cccc(-n2cc(-c3ccc4ccccc4c3)[nH]c2=O)c1 | 88.9% | 4.64% (active) | -20.9% (active) | -9.23% (active) | 42.6% | 75.9% | 61.8% | -87.9% (active) | -8.8% (active) |
| COc1ccc(-c2[nH]c(=S)n(C(CC3(C)NCC(=O)N3n3c(-c4ccccc4)cc(C)nc3=S)c3ccc(OC)cc3)c(=O)c2Br)cc1 (stereo not drawn) | 57.1% | 82.2% | 66.9% | 73.1% | 38.5% | 42.4% | 72% | 83.3% | 74.9% |
| COc1ccc(N2CCN(c3nc(-c4cc(OC)c(OC)c(OC)c4)nc4ccccc34)CC2)cc1 | 78.4% | 91.4% | 83.9% | 87% | 56.6% | 55.1% | 80.5% | 85.7% | 62.9% |
| Cc1cc(NCCCCNc2ccnc3cc(Cl)ccc23)nc(Nc2ccc(C(=O)N3CCCC3)cc2)n1 | 108% | 67.6% | 92.5% | 18.1% | 72.6% | 26.5% | 24% | 68.4% | -42.8% (active) |
| O=C1c2cccc(NCCN=Cc3cc([N+](=O)[O-])ccc3O)c2C(=O)c2c(NCCN=Cc3cc([N+](=O)[O-])ccc3O)cccc21 | 77% | 77% | 55.4% | 53.4% | 62.4% |  | 84.6% | 82.6% | 55.9% |
| CNC(=O)CCN1CCN(CC/C=C2\c3ccccc3Sc3ccc(Cl)cc32)CC1 | 121% | 74.8% | 102% | 92.6% | -4.86% (active) | 85% | -27.4% (active) | 75.9% | 85.8% |
| CN1CCN(CC(=O)Nc2nc(-c3cccc(NS(=O)(=O)c4cccc5c(N(C)C)cccc45)c3)cs2)CC1 | 75.2% | 105% | 85.9% | 55.7% | 57.6% | 67.7% | 72.5% | 79.5% | 76.9% |
| Fc1c[c-]c(-c2ccccn2)c(F)c1.[CH3-].[Pt+2].c1ccc(P(C[PH+](c2ccccc2)c2ccccc2)c2ccccc2)cc1 | 3.56% (active) | 2.51% (active) | 0.563% (active) | -68.8% (active) | -80.7% (active) | -24% (active) | -0.672% (active) | -52.5% (active) | -29.9% (active) |
| O=C(Cc1ccc(F)c(F)c1)Nc1cc(C2(C(F)(F)F)CC2)nn1Cc1ccccc1 | 8.26% (active) | 13.4% | -0.0766% (active) | 0.876% (active) | -17.7% (active) |  | 9.17% (active) | 12.1% | -86.7% (active) |
| COc1ccc(OC)c2c1[nH]c(=O)c1c3ncccc3cn21 | 32.2% | 48.5% | 31.7% | -3.99% (active) | 57.4% | 29.7% | 13.5% | 34.7% | 22.8% |
| COc1ccc(NC(=O)CSc2nnc(-c3cc(-c4ccc(S(N)(=O)=O)cc4)nc4ccccc34)n2-c2ccccc2)cc1 | 77.5% | 93.8% | 85.7% | 91% | 62.2% | 78% | 90.9% | 88.4% | 95.5% |
| COc1ccc(OC)c(-c2c(C#N)c(-c3ccc(Cl)cc3)nc3c2c(-c2ccccc2)nn3-c2ccccc2)c1 | 98.3% | 95.7% | 99.3% | 103% | 101% | 86% | 98.4% | 98.1% | 104% |
| NNC(=O)c1nc(N)n(-c2ccc(S(N)(=O)=O)cc2)n1 | 98.7% | 97.3% | 90.6% | 105% | 74.2% | 80.3% | 97.1% | 95.7% | 103% |
| Cc1ccc(/C=C2\C(=O)N(C)c3ccc(S(=O)(=O)Nc4ccc(C(C)(C)C)cc4)cc32)s1 | 86% | 58.7% | 31.8% | 32.1% | 60% | 43.4% | 33.1% | 40.1% | 70.9% |
| COC(=O)CCC1=C(C)C2=NC1=CC1=NC(=CC3=NC(=Cc4[nH]c(/c(=C(/C)O)c4C)=C2)C(C(C)=O)=C3C)C(C)=C1CCC(=O)OC | 83.9% | 102% | 98.8% | 103% | 88.2% | 98.8% | 88.6% | 105% | 111% |
| Oc1ccc(CN2CCC(N3CCOCC3)CC2)c2cccnc12 | 64.6% | 57% | 17.2% | 10.8% | -16% (active) | -14.9% (active) | 14.1% | 35.1% | 104% |
| CC(=O)n1c(-c2ccc(Cl)cc2)nc2c(c1=O)C(c1ccc(Cl)cc1)c1sc3c(Cl)cccc3c1O2 (stereo not drawn) | 9.2% (active) | 16.7% | 7.03% (active) | -30.4% (active) | 1.47% (active) | -32.9% (active) | -63.7% (active) | -50.1% (active) | -55.9% (active) |
| COc1ccc(-c2cc(-c3cc(OC)ccc3OC)nc(SCC(=O)c3ccccc3)c2C#N)cc1 | 84.4% | 103% | 89.9% | 102% | 92.3% | 79% | 92.7% | 109% | 97.8% |
